Experiments:
Assay in all cases: protein binding microarray; high values mean tight binding
Conditions in all cases: dsDNA, one strand shown
[1] = target: RELARELA (p65 homodimer) (Homo sapiens, UniProt Q04206 1-307)
[2] = target: p50p50 homodimer (Homo sapiens, UniProt P19838 7-356)
[3] = target: T1, p52p52 homodimer (Homo sapiens, UniProt Q00653 4-332)
T1 sequence: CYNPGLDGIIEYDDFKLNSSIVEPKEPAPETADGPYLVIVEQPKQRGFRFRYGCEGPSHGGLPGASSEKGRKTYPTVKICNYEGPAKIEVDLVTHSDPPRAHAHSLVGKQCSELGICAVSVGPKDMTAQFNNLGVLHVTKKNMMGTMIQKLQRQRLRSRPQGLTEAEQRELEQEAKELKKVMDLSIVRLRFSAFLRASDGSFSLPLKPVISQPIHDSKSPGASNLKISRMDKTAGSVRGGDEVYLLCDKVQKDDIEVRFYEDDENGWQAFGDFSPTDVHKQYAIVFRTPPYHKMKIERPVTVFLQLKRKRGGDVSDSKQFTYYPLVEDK

[4] = target: RELA (p65) subunit of heterodimer;p50 subunit (Homo sapiens;Homo sapiens, UniProt Q04206;P19838 1-307;7-356)
[5] = target: RELA (p65) subunit of heterodimer;p52 subunit (Homo sapiens;Homo sapiens, UniProt Q04206;Q00653 1-307;4-332)
[6] = target: RELB subunit;p50 subunit (Homo sapiens;Homo sapiens, UniProt Q01201;P19838 120-401;7-356)
[7] = target: T2, RELB subunit;p52 subunit (Homo sapiens;Homo sapiens, UniProt Q01201;Q00653 120-401;4-332)
T2 sequence 1: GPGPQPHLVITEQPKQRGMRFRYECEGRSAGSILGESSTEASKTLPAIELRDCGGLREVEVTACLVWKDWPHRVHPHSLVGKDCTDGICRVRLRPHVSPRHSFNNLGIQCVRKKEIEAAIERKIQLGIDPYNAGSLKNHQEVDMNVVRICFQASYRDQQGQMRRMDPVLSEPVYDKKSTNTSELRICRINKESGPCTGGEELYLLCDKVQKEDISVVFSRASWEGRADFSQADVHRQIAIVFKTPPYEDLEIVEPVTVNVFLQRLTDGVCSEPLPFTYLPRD
T2 sequence 2: T1 sequence

[8] = target: C-Rel subunit;p50 subunit (Homo sapiens;Homo sapiens, UniProt Q04864;P19838 1-285;7-356)
[9] = target: T3, C-Rel subunit;p52 subunit (Homo sapiens;Homo sapiens, UniProt Q04864;Q00653 1-285;4-332)
T3 sequence 1: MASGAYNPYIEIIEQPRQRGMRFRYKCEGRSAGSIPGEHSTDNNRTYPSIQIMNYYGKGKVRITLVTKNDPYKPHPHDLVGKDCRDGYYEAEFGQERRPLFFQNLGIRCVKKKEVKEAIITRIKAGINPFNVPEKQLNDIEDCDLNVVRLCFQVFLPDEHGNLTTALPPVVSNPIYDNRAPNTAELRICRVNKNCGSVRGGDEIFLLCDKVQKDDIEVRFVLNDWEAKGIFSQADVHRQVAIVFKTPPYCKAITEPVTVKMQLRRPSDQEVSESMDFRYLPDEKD
T3 sequence 2: T1 sequence

Sequence of p50p50 homodimer (P19838 7-356): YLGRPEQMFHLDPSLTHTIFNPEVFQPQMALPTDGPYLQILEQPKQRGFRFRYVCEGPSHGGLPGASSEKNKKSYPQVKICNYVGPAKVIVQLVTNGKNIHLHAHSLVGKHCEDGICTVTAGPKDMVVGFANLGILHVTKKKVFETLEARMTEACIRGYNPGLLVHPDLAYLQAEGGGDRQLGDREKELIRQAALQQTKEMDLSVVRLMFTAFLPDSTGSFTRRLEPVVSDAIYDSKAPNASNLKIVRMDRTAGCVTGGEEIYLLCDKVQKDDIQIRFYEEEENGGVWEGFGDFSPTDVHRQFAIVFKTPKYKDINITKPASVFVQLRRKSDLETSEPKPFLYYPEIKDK
Sequence of RELA (p65) subunit of heterodimer;p50 subunit (Q04206 1-307, chain 1 of 2): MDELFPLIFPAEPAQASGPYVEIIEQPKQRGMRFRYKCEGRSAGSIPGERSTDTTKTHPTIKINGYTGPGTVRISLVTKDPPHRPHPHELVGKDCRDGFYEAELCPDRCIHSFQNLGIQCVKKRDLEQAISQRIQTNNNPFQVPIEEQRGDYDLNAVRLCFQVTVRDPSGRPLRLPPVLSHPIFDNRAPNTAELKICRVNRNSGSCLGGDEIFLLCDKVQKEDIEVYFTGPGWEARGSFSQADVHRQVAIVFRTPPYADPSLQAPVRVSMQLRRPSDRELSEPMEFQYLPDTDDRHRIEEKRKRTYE
Sequence of RELA (p65) subunit of heterodimer;p50 subunit (P19838 7-356, chain 2 of 2): as the sequence (P19838 7-356) above
Sequence of RELARELA (p65 homodimer) (Q04206 1-307): as the sequence (Q04206 1-307, chain 1 of 2) above

Sequence | binding signal [1] [z-score] | binding signal [2] [z-score] | binding signal [3] [z-score] | binding signal [4] [z-score] | binding signal [5] [z-score] | binding signal [6] [z-score] | binding signal [7] [z-score] | binding signal [8] [z-score] | binding signal [9] [z-score]
GAAATTGCCCT | 0.612 | -0.312 | -0.333 | 0.0283 | -0.203 | -0.547 | -0.476 | 0.175 | -0.0915
CGGTGGATCCC | 0.0568 | 0.42 | 2.32 | 0.748 | 1.33 | 0.911 | 1.38 | 0.293 | 1.43
CAAATTACCCT | 0.402 | 1.05 | 0.802 | 0.662 | 0.929 | 0.64 | 0.781 | 0.509 | 0.784
GAATAAGTCCC | 0.563 | 1.13 | 0.974 | 1.43 | 0.993 | 1.38 | 1.13 | 1.03 | 0.676
GAATTATTCCC | 1.89 | 0.532 | 0.423 | 0.97 | 0.744 | 0.44 | 0.413 | 1.16 | 0.686
CAGTAGCTCCT | -0.468 | -1.98 | -0.806 | -1.09 | -1.13 | -1.24 | -1.1 | -1.72 | -1.02
GAGGAGCCCCC | -0.939 | 1.04 | 0.368 | 0.44 | 0.25 | 0.656 | 0.61 | 0.625 | 0.222
CAATACATCCC | -0.0719 | -0.836 | -0.518 | -0.774 | -0.7 | -0.646 | -0.575 | -0.971 | -0.69
AAATTTGCCCT | 0.9 | -0.198 | -0.202 | 0.0394 | -0.125 | -0.452 | -0.337 | 0.26 | 0.00992
CGGATTGCCCC | 2 | 0.548 | 0.518 | 1.35 | 0.991 | 0.497 | 0.607 | 1.07 | 0.987
AGATGGTCCCC | -0.243 | 0.441 | 0.342 | 0.0737 | 0.172 | 0.435 | 0.355 | 0.292 | 0.217
GAAAATCTCCC | 1.06 | 0.914 | 0.592 | 0.875 | 0.8 | 1.08 | 0.63 | 0.573 | 0.538
CGGTTATCCCT | 0.134 | 0.215 | 0.38 | 0.0537 | 0.272 | 0.229 | 0.321 | 0.223 | 0.381
GGATGAACCCT | -0.273 | -1.25 | -0.595 | -0.588 | -0.76 | -0.936 | -0.814 | -1.23 | -0.571
GGATACTTCCT | 0.213 | -1.36 | -0.625 | -0.647 | -0.831 | -1.14 | -0.942 | -1.04 | -0.591

Reference: paper PMC3218832
